# Paper PMC7862700, “An all-to-all approach to the identification of sequence-specific readers for epigenetic DNA modifications on cytosine”
# How the values were obtained:
# Assay in all cases: DAPPL (digital affinity profiling via proximity ligation, sequencing); 10 mM Tris-HCl pH 7.5, 50 mM NaCl, 1 mM DTT, 4% glycerol, room temperature, 30 min; GST-TFs on glutathione beads, 16-mer random dsDNA library, 0.1% formaldehyde crosslink after washing; high values mean tight binding
# Details in all cases: protein: recombinant; tags: N-terminal GST; dsDNA, one strand shown
# [1] = target: T1, GABPA (Homo sapiens, UniProt Q06546 1-454)
# T1 sequence: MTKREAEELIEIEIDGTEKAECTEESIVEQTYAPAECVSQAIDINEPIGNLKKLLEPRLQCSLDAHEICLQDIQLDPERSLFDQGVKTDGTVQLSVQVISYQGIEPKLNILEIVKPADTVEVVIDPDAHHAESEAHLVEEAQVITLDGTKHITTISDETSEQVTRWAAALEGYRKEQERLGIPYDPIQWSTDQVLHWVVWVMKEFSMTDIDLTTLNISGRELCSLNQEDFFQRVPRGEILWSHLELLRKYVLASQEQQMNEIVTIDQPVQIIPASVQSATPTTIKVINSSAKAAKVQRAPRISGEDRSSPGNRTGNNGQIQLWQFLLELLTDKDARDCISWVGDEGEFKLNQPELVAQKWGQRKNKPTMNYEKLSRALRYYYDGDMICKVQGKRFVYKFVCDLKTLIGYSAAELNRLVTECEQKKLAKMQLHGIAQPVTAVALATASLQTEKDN
# Summary of the method: (§1)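 A tag-only sample was pooled with DNA-barcoded human transcription factors that had been expressed in yeast as GST fusions and captured on glutathione beads. The pools were incubated for 30 min at room temperature with 200 nmole of a random double-stranded 16-mer DNA library in Tris/NaCl/DTT/glycerol buffer, then washed, crosslinked with 0.1% formaldehyde, proximity-ligated (BsaI/T4 ligase, 1 h, 37 °C), PCR-amplified and sequenced on an Illumina NextSeq500. Binding signal is each hexamer's read frequency for a factor divided by its frequency for the tag-only sample.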
# [2] = target: ELF1 (Homo sapiens, UniProt P32519 1-619)
# Chain of ELF1 (P32519 whole entry): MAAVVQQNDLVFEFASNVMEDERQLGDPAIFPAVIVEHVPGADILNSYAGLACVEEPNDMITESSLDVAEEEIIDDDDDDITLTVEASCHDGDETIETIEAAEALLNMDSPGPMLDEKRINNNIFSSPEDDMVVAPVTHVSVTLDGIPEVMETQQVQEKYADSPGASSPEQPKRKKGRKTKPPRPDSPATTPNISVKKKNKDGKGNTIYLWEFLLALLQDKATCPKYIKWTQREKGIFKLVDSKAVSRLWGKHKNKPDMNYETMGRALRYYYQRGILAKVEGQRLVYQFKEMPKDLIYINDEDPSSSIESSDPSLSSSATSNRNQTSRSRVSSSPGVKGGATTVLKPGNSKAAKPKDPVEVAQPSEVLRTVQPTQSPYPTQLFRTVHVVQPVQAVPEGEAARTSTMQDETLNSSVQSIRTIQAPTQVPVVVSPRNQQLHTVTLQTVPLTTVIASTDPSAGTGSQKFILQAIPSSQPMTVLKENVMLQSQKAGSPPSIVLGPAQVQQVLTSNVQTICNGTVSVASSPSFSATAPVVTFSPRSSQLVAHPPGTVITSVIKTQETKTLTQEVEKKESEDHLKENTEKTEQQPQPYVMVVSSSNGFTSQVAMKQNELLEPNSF
# Summary of the method: as §1
# [3] = target: T2, EHF (Homo sapiens, UniProt Q9NZC4 1-300)
# T2 sequence: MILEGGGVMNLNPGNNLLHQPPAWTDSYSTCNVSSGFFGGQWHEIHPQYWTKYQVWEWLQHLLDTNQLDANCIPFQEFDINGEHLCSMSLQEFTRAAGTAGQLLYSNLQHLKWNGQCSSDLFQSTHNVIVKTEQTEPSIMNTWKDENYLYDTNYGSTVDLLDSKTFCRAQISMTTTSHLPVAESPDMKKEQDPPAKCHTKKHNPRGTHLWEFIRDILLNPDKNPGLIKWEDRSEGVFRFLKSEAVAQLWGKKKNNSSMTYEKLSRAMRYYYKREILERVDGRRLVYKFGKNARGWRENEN
# Summary of the method: as §1
# [4] = target: SPIB (Homo sapiens, UniProt Q01892 1-262)
# Chain of SPIB (Q01892 whole entry): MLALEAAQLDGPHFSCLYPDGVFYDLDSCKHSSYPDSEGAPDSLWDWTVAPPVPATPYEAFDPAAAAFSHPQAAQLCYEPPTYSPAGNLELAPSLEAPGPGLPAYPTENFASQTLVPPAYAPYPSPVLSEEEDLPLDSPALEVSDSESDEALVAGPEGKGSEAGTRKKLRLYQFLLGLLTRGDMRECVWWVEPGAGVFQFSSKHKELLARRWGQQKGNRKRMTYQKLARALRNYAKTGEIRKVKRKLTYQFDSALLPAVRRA
# Summary of the method: as §1
# [5] = target: T3, SPIC (Homo sapiens, UniProt Q8N5J4 1-248)
# T3 sequence: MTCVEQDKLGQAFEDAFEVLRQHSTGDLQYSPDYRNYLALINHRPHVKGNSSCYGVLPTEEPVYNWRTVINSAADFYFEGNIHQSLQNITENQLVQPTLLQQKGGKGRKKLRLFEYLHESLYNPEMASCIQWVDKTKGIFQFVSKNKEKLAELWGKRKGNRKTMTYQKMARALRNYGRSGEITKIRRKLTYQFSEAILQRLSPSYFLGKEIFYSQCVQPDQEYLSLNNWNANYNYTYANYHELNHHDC
# Summary of the method: as §1
# [6] = target: ELF4 (Homo sapiens, UniProt Q99607 1-663)
# Chain of ELF4 (Q99607 whole entry): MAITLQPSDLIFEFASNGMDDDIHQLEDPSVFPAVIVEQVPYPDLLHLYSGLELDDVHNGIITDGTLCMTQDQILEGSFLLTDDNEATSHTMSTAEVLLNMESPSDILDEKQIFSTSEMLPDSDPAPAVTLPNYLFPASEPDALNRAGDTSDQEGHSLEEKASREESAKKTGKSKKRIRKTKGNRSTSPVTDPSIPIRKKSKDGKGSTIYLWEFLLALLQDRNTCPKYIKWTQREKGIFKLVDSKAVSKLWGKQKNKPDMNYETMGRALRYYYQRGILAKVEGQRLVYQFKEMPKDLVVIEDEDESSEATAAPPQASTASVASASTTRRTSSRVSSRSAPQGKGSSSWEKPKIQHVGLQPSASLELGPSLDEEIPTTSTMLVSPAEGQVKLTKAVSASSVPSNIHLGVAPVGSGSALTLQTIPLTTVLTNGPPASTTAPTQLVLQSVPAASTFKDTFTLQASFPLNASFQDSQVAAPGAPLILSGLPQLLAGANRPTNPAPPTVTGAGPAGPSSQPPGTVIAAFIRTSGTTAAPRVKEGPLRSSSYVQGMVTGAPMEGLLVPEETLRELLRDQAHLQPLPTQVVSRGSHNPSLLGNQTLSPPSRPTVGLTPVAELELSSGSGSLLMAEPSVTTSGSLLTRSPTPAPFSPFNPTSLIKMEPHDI
# Summary of the method: as §1
# [7] = target: T4, ETV2 (Homo sapiens, UniProt O00321 1-342)
# T4 sequence: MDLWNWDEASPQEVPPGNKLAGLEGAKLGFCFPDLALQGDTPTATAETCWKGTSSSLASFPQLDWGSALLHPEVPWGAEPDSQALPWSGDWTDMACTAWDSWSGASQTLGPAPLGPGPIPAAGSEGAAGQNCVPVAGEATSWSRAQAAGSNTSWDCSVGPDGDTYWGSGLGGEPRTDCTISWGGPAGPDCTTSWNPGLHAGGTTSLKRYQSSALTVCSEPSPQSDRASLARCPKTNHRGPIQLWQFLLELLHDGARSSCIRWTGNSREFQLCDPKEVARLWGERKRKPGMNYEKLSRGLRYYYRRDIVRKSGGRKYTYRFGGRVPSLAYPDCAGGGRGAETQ
# Summary of the method: as §1
# [8] = target: T5, ELF3 (Homo sapiens, UniProt P78545 1-371)
# T5 sequence: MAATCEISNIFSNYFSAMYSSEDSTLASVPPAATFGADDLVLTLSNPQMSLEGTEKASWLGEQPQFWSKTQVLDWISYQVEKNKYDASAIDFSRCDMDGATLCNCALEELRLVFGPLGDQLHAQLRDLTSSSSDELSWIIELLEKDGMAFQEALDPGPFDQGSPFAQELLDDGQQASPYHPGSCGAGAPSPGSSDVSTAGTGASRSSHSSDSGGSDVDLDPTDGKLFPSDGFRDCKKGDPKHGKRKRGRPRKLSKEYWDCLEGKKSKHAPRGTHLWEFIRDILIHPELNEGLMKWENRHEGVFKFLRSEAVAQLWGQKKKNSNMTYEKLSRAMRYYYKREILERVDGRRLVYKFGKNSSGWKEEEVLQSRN
# Summary of the method: as §1
# [9] = target: ETV1 (Homo sapiens, UniProt P50549 1-477)
# Chain of ETV1 (P50549 whole entry): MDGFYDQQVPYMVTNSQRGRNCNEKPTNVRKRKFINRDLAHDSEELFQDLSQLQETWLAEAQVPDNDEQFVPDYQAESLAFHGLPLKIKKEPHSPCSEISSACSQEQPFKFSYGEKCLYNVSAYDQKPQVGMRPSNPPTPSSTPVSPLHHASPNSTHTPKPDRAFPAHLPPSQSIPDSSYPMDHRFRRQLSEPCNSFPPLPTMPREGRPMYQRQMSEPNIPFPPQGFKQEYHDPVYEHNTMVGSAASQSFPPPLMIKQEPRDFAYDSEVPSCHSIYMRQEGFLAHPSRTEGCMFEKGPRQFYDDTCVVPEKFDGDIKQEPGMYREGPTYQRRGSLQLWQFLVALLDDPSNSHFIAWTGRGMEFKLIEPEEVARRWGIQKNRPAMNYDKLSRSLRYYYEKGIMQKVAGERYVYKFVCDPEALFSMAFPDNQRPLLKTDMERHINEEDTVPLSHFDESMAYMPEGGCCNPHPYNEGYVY
# Summary of the method: as §1
# [10] = target: T6, ERF (Homo sapiens, UniProt P50548 1-548)
# T6 sequence: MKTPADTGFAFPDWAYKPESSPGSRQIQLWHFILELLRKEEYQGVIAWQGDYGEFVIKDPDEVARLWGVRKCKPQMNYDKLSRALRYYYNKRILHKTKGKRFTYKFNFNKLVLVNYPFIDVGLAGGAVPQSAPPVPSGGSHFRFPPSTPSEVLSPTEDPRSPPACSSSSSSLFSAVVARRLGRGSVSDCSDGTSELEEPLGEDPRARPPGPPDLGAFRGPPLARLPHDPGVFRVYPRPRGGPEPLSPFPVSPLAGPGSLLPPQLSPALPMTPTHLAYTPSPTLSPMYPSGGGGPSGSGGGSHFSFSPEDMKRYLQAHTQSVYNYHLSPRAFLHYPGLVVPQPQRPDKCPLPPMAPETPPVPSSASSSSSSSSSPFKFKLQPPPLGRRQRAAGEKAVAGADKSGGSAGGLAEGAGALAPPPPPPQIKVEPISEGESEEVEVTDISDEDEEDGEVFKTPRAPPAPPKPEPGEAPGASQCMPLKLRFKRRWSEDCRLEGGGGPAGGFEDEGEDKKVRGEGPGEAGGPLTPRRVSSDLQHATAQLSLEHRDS
# Summary of the method: as §1
# [11] = target: T7, ETV3L (Homo sapiens, UniProt Q6ZN32 1-361)
# T7 sequence: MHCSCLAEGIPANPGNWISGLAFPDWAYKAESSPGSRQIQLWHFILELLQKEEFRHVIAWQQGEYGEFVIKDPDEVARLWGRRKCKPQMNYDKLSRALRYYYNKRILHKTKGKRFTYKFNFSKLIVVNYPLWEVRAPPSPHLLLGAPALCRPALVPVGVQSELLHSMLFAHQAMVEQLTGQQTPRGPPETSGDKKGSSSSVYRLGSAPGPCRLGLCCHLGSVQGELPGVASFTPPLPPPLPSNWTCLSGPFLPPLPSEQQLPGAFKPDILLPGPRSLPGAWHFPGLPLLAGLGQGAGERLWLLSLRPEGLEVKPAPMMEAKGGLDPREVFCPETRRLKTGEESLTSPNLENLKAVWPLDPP
# Summary of the method: as §1
# [12] = target: T8, ETS2 (Homo sapiens, UniProt P15036 1-469)
# T8 sequence: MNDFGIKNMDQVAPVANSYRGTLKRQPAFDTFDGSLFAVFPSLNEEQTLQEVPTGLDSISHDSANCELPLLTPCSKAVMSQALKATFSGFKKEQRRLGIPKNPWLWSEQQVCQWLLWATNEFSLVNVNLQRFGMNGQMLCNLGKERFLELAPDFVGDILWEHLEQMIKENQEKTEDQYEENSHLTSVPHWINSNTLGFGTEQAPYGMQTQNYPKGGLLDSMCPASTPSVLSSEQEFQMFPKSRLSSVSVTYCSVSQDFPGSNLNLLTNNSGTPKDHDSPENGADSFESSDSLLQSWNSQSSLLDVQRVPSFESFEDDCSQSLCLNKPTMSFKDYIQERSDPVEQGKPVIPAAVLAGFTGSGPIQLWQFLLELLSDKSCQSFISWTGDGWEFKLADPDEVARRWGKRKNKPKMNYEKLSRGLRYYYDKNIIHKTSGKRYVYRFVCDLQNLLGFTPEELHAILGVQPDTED
# Summary of the method: as §1
# [13] = target: T9, ETV3 (Homo sapiens, UniProt P41162-2 1-143)
# T9 sequence: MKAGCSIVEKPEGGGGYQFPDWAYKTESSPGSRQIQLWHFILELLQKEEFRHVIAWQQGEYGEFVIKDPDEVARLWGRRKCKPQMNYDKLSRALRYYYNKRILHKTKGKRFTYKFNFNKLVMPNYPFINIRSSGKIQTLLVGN
# Summary of the method: as §1
# [14] = target: T10, ELK1 (Homo sapiens, UniProt P19419 1-428)
# T10 sequence: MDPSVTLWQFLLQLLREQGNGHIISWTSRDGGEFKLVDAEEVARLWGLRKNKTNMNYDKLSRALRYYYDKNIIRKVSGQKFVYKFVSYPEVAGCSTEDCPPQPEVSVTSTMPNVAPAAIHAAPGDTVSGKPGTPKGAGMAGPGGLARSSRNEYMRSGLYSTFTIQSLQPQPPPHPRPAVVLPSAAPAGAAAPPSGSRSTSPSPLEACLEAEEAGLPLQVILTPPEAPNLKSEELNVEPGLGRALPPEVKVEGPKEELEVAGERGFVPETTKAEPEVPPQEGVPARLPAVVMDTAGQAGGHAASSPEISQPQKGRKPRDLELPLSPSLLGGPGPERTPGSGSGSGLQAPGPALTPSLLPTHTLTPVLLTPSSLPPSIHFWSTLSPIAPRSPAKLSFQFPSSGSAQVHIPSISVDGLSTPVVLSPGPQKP
# Summary of the method: as §1
# [15] = target: T11, ERG (Homo sapiens, UniProt P11308 1-479)
# T11 sequence: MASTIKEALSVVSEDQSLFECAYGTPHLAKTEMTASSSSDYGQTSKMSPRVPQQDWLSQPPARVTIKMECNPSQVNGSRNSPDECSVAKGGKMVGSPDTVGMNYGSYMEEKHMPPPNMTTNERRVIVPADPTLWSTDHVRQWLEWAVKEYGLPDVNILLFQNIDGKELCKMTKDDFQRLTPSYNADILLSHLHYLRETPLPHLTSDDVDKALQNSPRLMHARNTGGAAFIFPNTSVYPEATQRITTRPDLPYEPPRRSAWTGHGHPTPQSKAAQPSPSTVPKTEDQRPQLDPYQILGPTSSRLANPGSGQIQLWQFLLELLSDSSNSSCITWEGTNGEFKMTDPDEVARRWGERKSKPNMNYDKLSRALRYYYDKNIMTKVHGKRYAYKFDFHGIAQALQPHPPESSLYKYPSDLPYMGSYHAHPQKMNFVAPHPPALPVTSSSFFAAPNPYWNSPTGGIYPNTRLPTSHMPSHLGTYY
# Summary of the method: as §1
# [16] = target: T12, FEV (Homo sapiens, UniProt Q99581 1-238)
# T12 sequence: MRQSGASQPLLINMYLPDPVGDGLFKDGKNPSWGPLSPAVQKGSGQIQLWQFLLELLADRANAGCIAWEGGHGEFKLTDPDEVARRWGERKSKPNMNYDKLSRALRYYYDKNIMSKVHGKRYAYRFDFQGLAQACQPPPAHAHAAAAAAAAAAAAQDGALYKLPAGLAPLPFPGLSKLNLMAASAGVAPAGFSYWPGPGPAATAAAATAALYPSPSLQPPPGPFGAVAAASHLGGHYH
# Summary of the method: as §1
# [17] = target: CRX (Homo sapiens, UniProt O43186 1-299)
# Chain of CRX (O43186 whole entry): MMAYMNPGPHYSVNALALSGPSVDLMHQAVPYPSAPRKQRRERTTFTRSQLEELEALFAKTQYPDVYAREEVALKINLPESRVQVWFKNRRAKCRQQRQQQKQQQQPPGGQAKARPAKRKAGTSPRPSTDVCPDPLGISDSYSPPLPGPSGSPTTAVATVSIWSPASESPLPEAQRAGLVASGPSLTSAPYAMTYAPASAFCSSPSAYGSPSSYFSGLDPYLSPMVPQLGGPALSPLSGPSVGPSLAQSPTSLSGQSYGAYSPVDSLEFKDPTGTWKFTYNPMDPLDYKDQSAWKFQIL
# Summary of the method: as §1
# [18] = target: T13, ETV7 (Homo sapiens, UniProt Q9Y603 1-341)
# T13 sequence: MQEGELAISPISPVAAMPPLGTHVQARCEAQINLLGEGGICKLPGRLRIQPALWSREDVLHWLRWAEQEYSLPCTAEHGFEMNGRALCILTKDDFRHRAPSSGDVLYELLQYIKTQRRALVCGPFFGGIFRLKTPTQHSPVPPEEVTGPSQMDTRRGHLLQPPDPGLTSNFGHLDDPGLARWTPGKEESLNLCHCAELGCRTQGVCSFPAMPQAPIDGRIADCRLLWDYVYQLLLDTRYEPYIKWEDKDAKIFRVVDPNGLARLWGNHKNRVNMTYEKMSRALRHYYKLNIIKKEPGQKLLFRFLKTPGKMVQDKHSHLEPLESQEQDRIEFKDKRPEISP
# Summary of the method: as §1
Sequence,binding signal [1],binding signal [2],binding signal [3],binding signal [4],binding signal [5],binding signal [6],binding signal [7],binding signal [8],binding signal [9],binding signal [10],binding signal [11],binding signal [12],binding signal [13],binding signal [14],binding signal [15],binding signal [16],binding signal [17],binding signal [18]
CAGCTC,"1.01 fold enrichment (6-mer frequency, TF over GST control)","1.06 fold enrichment (6-mer frequency, TF over GST control)","1.01 fold enrichment (6-mer frequency, TF over GST control)","1.01 fold enrichment (6-mer frequency, TF over GST control)","1.06 fold enrichment (6-mer frequency, TF over GST control)","1.05 fold enrichment (6-mer frequency, TF over GST control)","1.02 fold enrichment (6-mer frequency, TF over GST control)","1.04 fold enrichment (6-mer frequency, TF over GST control)","1.08 fold enrichment (6-mer frequency, TF over GST control)","1.05 fold enrichment (6-mer frequency, TF over GST control)","1.11 fold enrichment (6-mer frequency, TF over GST control)","1.06 fold enrichment (6-mer frequency, TF over GST control)","1 fold enrichment (6-mer frequency, TF over GST control)",,,,,
TAGGCA,,"1.02 fold enrichment (6-mer frequency, TF over GST control)",,"1.02 fold enrichment (6-mer frequency, TF over GST control)","1.11 fold enrichment (6-mer frequency, TF over GST control)","1.01 fold enrichment (6-mer frequency, TF over GST control)","1.19 fold enrichment (6-mer frequency, TF over GST control)",,,,"1.02 fold enrichment (6-mer frequency, TF over GST control)",,"1.01 fold enrichment (6-mer frequency, TF over GST control)","1.03 fold enrichment (6-mer frequency, TF over GST control)","1.06 fold enrichment (6-mer frequency, TF over GST control)","1.05 fold enrichment (6-mer frequency, TF over GST control)","1.08 fold enrichment (6-mer frequency, TF over GST control)","1.06 fold enrichment (6-mer frequency, TF over GST control)"
